# Assay results as given in ChEMBL document CHEMBL4513216, “Probing the Open Global Health Chemical Diversity Library for Multistage-Active Starting Points for Next-Generation Antimalarials” (ACS Infect Dis, 2020).
# Hit rate of the full screen: of about 65,000 compounds, about 2,100 (3.2%) showed an effect of 50% or more. The median lay at about -52%. The full list was thinned out, with strong results kept by preference.
# System: Plasmodium falciparum
# Test: Screen against P. falciparum Asexual Blood Stage (ABS), at 5uM
# Type: functional, Dd2
# Details: tested at 5 uM
row,SMILES,INHIBITION [%]
1,CCc1nc2c(c(C)c(C)n2Cc2cccnc2)c(N)c1C,20.4
2,Cn1nccc1CCNC(=O)[C@H]1CNC[C@H](C(=O)N2CCCC2)C1,-22.7
3,CC(C)CC(C)NC1CCN(c2ccc(-c3cscn3)cc2)CC1 (stereo not given),-115
4,COCCCn1ccc(NC(=O)NCCCn2ccnc2)n1,-58.9
5,CCC[C@@H]1CN(C(=O)c2ccccc2-c2ncc[nH]2)C[C@H]1N(C)C,-80.9
6,CC(=O)c1c(C)nn(CC(=O)Nc2ccc(F)cc2)c1C,-44.1
7,COCCN1Cc2ccccc2C2(CCN(C(=O)c3ccco3)CC2)C1,-50.4
8,Clc1ccc(CN2CCCC(Cn3cncn3)C2)c2ncccc12 (stereo not given),64.6
9,CC(CNC(=O)C1(c2ccc(F)cc2)CC1)CN1CCCC1=O (stereo not given),11.4
10,Cc1[nH]c(=O)[nH]c(=O)c1CN1CCCC(CCc2ccccc2F)C1 (stereo not given),-26.5
11,COc1ccnc(N2CCC(OCCN3CCCCC3)C2)n1 (stereo not given),51.2
12,CCn1cc(NC(=O)C2CCN(Cc3nc(C(C)C)no3)CC2)cn1,-86
13,CN(CC1CCCCO1)c1nc(-c2cccnc2)nc2c1CCNC2 (stereo not given),-14.1
14,CCn1cc(C(=O)N2CCCC(c3noc(C)n3)C2)cn1 (stereo not given),-71.8
15,CCCc1noc(CN2CCOCC2C)n1 (stereo not given),-47.4
16,OCc1cc2ccccc2nc1N1CCCCC1,-56.3
17,CC(O)CN1CCC(CNCc2cccc(OC(C)C)c2)CC1 (stereo not given),62.4
18,N#CC1(NC(=O)c2ccc(F)c(Br)c2)CCSC1 (stereo not given),-155
19,Cc1ccc(Br)cc1NC(=O)NC1CCC2(C1)OCCO2 (stereo not given),-96.9
20,Cc1ccc(C(=O)N2CCC3(CCN3Cc3ccc(F)cc3)C2)cn1 (stereo not given),-74.2
21,O=C(c1occc1CN1C(=O)Cc2ccccc21)N1CC(O)C1,-89.1
22,CCc1noc(C(C)N(C)CC(=O)Nc2ccc(Cl)c(C(F)(F)F)c2)n1 (stereo not given),-75.8

row,SMILES,INHIBITION [%]
1,CC(C)c1cc(NC(=O)c2ccc([S+]([O-])C(C)C)cc2)[nH]n1 (stereo not given),-172
2,Cn1ccnc1CN1C[C@@H](CN2CCC(CO)CC2)[C@@H](CO)C1,-1.49
3,O=C(c1cnc2[nH]c(=O)[nH]c(=O)c2c1)N1CCCC1C1CCCCC1 (stereo not given),0.342
4,CN(Cc1ccncc1)Cc1nccn1Cc1ccccc1,-37.9
5,Cc1ccc(CN(C)C(=O)CNC(C)(C)c2noc(C(C)(C)C)n2)o1,-62.5
6,COc1ccccc1CNC(Cc1cccs1)c1nc(C)c(C)s1 (stereo not given),59.8
7,O=C(Nc1nccs1)NC1CCN(Cc2ccccn2)CC1,63.7
8,Cc1nc(C)n(C2CCCN(C(=O)COc3ccccc3)C2)n1 (stereo not given),-30.7
9,CCn1nc(C)c(CNC(=O)c2nnc3ccc(Cl)cc3n2)c1C,-2.95
10,Cc1cccc(C(=O)N2CCO[C@H]3[C@H](OCCN(C)C)CC[C@@H]32)n1,-57.1
11,CCOC(=O)c1ccc(S(=O)(=O)NCc2cccnc2N(C)C)cc1,54.1
12,Cc1cc(-n2cccn2)ccc1CN1CCC(O)(CN2CCCCC2)C1 (stereo not given),62.1
13,Cc1cc(CN(C)C(=O)Nc2ccccc2C)no1,-85.5
14,CCC(NC(=O)CN(C)Cc1ccc(C)o1)c1ccc(C)cc1 (stereo not given),50.9
15,CCNC(=O)NC(=O)CN1CCC(c2cccc(F)c2)C1 (stereo not given),-4.74
16,N#Cc1cccnc1OC1CCN(S(=O)(=O)c2ccc(Br)cc2)CC1,-92.6
17,O=C(NCCc1ccc(F)cc1)C1CN(C(=O)Cn2cncn2)C1,-29.6
18,Cn1cccc1CN1CCc2ncnc(-c3cccnc3)c2CC1,0.898
19,Cc1nc(CN2CCN(C(=O)C(C(C)C)n3cncn3)CC2)cs1 (stereo not given),-61.1
20,N#Cc1ccc(NCCCN2C(=O)COc3ccccc32)nc1,-30.6
21,O=C(c1cccc2cccnc12)N1CCCC(n2ccnc2)C1 (stereo not given),55.4
22,Cc1cc(CN(C)Cc2ccccc2N2CCCCC2)n[nH]1,67.5

row,SMILES,INHIBITION [%]
1,OC(CNc1ncnc2c1CCNCC2)C(F)(F)F (stereo not given),-178
2,Cc1cc(S(=O)(=O)N2CC[C@@H](O)C2)c(Cl)cc1F,-123
3,COC(=O)c1cccn1C1CCN(Cc2ccccc2)CC1,-122
4,Fc1ccc(CN2C[C@@H]3OCCN(CC4CCCO4)[C@@H]3C2)cc1 (stereo not given in full),-2.84
5,COc1c(CNC2CCOc3c(Cl)cccc32)c(C(C)C)nn1C (stereo not given),-60.2
6,O=C(Nc1ccc(F)cc1)N1C[C@@H]2CC[C@H]1CN(Cc1cccnc1)C2,-74.3
7,Cc1ccccc1CN1CCN(C(=O)c2ccn(C(C)(C)C)c2)CC1,2.14
8,CC(C)Oc1ccc(CNC(=O)CC(F)(F)F)cc1F,-29.4
9,c1ccc(CCNc2cccc(C3CCCNC3)n2)cc1 (stereo not given),66.8
10,COc1cccc(CN2CCCC2c2cccc(F)c2)c1OC (stereo not given),55.4
11,c1csc(C(CNCc2cccc3c2OCO3)N2CCOCC2)c1 (stereo not given),40.2
12,CCC(CC)C(=O)N1CCC2(CC1)c1ccccc1[C@@H](OC)[C@@H]2O,-1.77
13,O=C1Nc2ccccc2CN(CC=Cc2ccccc2)C12CCNC2 (stereo not given),60.2
14,CCC(C)C(=O)Nc1ccc(CCN2CCOCC2)cc1 (stereo not given),-81
15,Cc1cnn(CC(C)NCc2nc(-c3cccs3)no2)c1 (stereo not given),-73.4
16,Cc1nc(COc2ccc(OC3CCCCNC3=O)cc2)oc1C (stereo not given),-151
17,CC(=O)N(Cc1ncc(C(C)C)o1)C1CCN(Cc2cc(C)no2)C1 (stereo not given),59
18,CN(C)C1CCC2(CCN(Cc3cccnc3)CC2)c2ccccc21 (stereo not given),31.3
19,CN(C)CC1CSCCCN1S(=O)(=O)Cc1ccc(C(F)(F)F)cc1 (stereo not given),10.1
20,CCS(=O)(=O)N1Cc2ncn(C)c2C(COCC2CCOCC2)C1 (stereo not given),-46.6
21,O=C(NCCc1ccn(-c2ccccc2)n1)N1CCSCC1,-122
22,Cc1cccc(CN(Cc2ccccn2)S(=O)(=O)N(C)C)c1,-25.3

row,SMILES,INHIBITION [%]
1,CC1CN(Cc2cccnc2)CCN1c1ccc2nncn2n1 (stereo not given),10.1
2,Cc1ccc(C(F)(F)F)cc1C(=O)N[C@H]1CN(CCO)C[C@@H]1C1CC1,63.9
3,Cc1cnc(CN(Cc2ccc(C#N)cc2F)C2CCN(C)C2)o1 (stereo not given),12.5
4,COCC1CC2(CCN(CC3CC3)CC2)CN1Cc1csc(C)n1 (stereo not given),53.4
5,CC1CCc2nn(CCNC(=O)Cc3ccc(F)cc3)c(=O)cc2C1 (stereo not given),-65.3
6,NC(=O)CCNCc1c(Cl)cccc1N1CCCC1,66.4
7,Cc1ccc(S(=O)(=O)N2C[C@H]3C[C@H](NC(=O)c4cc[nH]n4)[C@H]3C2)cc1,-17.3
8,CC(C)c1nc(O)c2nnn(C[C@@H]3CCCN(Cc4cccs4)C3)c2n1,-32.9
9,Cc1ccc(N2CCN(C(=O)CN3C[C@H]4CC[C@@H]3C4)CC2=O)cc1,-73.1
10,CCCN(CCC)c1ncc(S(=O)(=O)c2ccc(OC)cc2)c(N)n1,67.6
11,N[C@@H]1CCCN(C(=O)Cc2c[nH]c3ccccc23)[C@H]1c1ccccc1F,65.8
12,O=C(c1ccccn1)N1CCC2(CC1)COC(COCC1CCCC1)C2 (stereo not given),-14.7
13,CCn1ccc(-c2cc(NCCCOc3ccccc3C)nc(C)n2)n1,-2.89
14,CN1CCCN(c2nc3c(cnn3C(C)(C)C)c(=O)[nH]2)CC1,-12.6
15,CS(=O)(=O)NCc1cc(=O)n2c(n1)CN(Cc1ccco1)CCC2,-15.8
16,CC(C)c1nnc2n1CCN(C(=O)Cc1csc(C(C)(C)C)n1)C2,20.2
17,Cc1cccc(Nc2cc(C)nc(C3CCN(C(C)C)C3)n2)n1 (stereo not given),-36.6
18,Cn1cc(CN2CCCCC2c2ccc(-c3cccc(F)c3)nc2)cn1 (stereo not given),2.27
19,CC(=O)N(Cc1noc(C)n1)C1CCN(Cc2cnc(C)s2)C1 (stereo not given),-55.6
20,CCC1(CO)CCN(C(=O)c2cc(COc3ccccc3F)[nH]n2)CC1,-66.6
21,CS(=O)(=O)NC(=O)c1ccn(-c2ccccc2Cl)n1,-38.1
22,CC(Cn1cncc1-c1cnn(C2CCCCC2)c1)N1CCCCC1 (stereo not given),13.6

row,SMILES,INHIBITION [%]
1,Fc1cccc(NCc2ncc[nH]2)c1,-155
2,Cc1cnn(CC2CCCN2Cc2nc3ccccc3nc2C)c1 (stereo not given),-88.9
3,COc1ccc(C[C@H]2CN(c3nnc(C)s3)CC[C@H]2OC)cc1,-2.98
4,C[C@@H]1CCC[C@H](C)N1CC(=O)N1CCc2[nH]c(-c3ccccc3)nc2C1,-64.1
5,COCCOCC1(CNC(=O)c2ccc(OC)cc2)C[C@@H](O)[C@@H](O)C1 (stereo not given in full),-102
6,CC(C)Nc1ncc(-c2csc(NC(=O)C[C@H]3COCCN3)n2)cn1,-130
7,CCN1CCN(S(=O)(=O)c2cc(C)c(Cl)cc2Cl)CC1,64.3
8,COCCN(Cc1ccc(C)cc1)CC1CCOC1 (stereo not given),-104
9,COC(=O)c1cc(C(=O)N2CCCCCC2)n(-c2ccccc2)n1,-126
10,Cc1c(CN2CCCC2(C)C(=O)N2CCOCC2)cnn1C (stereo not given),-23.9
11,Cc1nccc(-c2cccc(-c3ccn(CC4CCNC4)n3)c2)n1 (stereo not given),-137
12,O=C1CCC2(CCC(NCc3ccsc3)CC2)N1Cc1ccccc1 (stereo not given),65.3
13,c1cnc(N2CC[C@@H]3O[C@@H](COCc4cccnc4)CC[C@@H]32)nc1,-60.3
14,Cc1cc(C(=O)NCc2ccc(N3CCN(C)CC3)nc2)c(C)s1,-56.2
15,Cc1nnc(SCCCNc2cc(C3CC3)ncn2)s1,-39.6
16,Cn1ncc2c1CCCC2NCc1cccc2c1OCCCO2 (stereo not given),-48.9
17,NC(=O)c1ccc(C(=O)N2CCCCC2Cn2cccn2)s1 (stereo not given),-33.2
18,COCCN1CCN(C(=O)N2CCCC2)Cc2ccc(C)nc21,-114
19,COc1ccc2[nH]cc(CCNC(=O)C3CCCN(C(C)=O)C3)c2c1 (stereo not given),-30
20,CC(C)CC(=O)N(C)Cc1nc(C(F)(F)F)cs1,-49.5
21,O=C(c1c[nH]c(=O)[nH]c1=O)N1CCCC(c2cnccn2)C1 (stereo not given),-173
22,Clc1ccc(CN(CCN2CCOCC2)Cc2cccnc2)c(Cl)c1,35.4
